Bioassay records as filed in PubChem.
Rows were chosen to be rich in hits. Some 3.9% of all compounds tested hit in one or more screens of this group.
PLK1 PBD inh: inhibitors of human PLK1 polo-box domain binding. Plk1 PBD binding of FITC phosphopeptide, fluorescence polarization. P53350. AID 720504. 360,000 compounds, 2.8% hits. Potency, µM, without a hit: max response, negative = inhibition, hits mostly inhibitors; further: series mostly up to about 57 µM; on the % scale 0 is the no-effect control and ±100 the full control effect; nearly all actives have a fitted effect of over 65% in size
Target sequence (P53350 whole entry, looked up, the tested form may be a part): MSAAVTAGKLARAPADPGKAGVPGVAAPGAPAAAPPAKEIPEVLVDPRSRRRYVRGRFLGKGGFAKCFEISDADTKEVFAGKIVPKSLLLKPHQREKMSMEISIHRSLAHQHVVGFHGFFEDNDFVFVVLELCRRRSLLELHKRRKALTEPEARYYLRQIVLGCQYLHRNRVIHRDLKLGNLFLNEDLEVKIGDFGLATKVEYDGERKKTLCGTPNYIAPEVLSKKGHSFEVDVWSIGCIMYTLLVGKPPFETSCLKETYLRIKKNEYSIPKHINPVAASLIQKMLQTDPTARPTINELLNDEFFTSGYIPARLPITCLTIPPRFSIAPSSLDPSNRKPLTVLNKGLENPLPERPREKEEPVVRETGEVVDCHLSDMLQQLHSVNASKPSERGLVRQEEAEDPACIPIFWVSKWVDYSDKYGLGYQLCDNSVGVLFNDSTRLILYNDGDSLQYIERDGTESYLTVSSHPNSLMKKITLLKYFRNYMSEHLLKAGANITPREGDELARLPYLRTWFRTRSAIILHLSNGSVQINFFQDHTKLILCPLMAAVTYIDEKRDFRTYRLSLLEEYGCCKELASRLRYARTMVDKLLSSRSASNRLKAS
BRCA1 expr up: BRCA1 expression activation. MCF7-BRCA1-FFLuc reporter, luminescence, 48 h; response scale: scaled: vehicle 0%, 10 µM genistein 100%. Potency, µM (top dose mostly 46.1 µM), without a hit: top-dose activation, hits mostly activators. 380,000 compounds, 1.1% hits; further: nearly all actives have a fitted effect of over 80% in size
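MCF7 cells carrying a BRCA1-firefly luciferase reporter (2000 cells/well, phenol-red free MEM) were attached for 2 h at 37 °C, then given compounds for 48 h. Luminescence was read 15 min after luciferase reagent; activity normalized to genistein (10 microM) and DMSO.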
Tb PFK block: blocks T. brucei phosphofructokinase. T. brucei PFK, ADP-Glo luminescence. O15648. Potency, µM (titrated, usually from 57.5 µM), for inactives: at the highest dose activity, negative = inhibition, most hits filed as inhibitors. AID 485367. 330,000 compounds, 0.17% hits;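 further: 0% = uninhibited 1x PFK enzyme wells and -100% = no-enzyme wells; nearly all actives have a fitted effect of over 60% in size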
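PFK 1.25 nM, F6P 0.5 mM, ATP 0.1 mM, 0.1 M TEA pH 8.0, 5 mM MgCl2, 0.01% Tween20, 0.1% BSA; 45 min RT. ADP-Glo readout. qHTS titration up to 57 uM; curves fitted, compounds curve-classed.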
VDR inh: vitamin D3 receptor (human) inhibition; VDR-SRC2-3 peptide fluorescence polarization, 2 h; Potency, µM, for inactives: max response, negative = inhibition, actives largely listed as inhibitors; 400,000 compounds, 0.93% hits; further: on the % scale 0 is the no-effect control and ±100 the full control effect
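Inhibition of the VDR/SRC2-3 peptide interaction is quantified by fluorescence polarization. Compounds (23 nl, pintool) incubate with the reagents for 2 hours at ambient room temperature.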
Active calls of the source: *; ? = inconclusive; . = no result given; [ ] = another dose, or the depositor's remark. The call rests on the fitted dose curve; in most records, active means well fitted curve in the direction sought with a large enough effect; inconclusive means small, poorly fitted or top-dose-only effect, or another doubt; inactive means no such curve, though single readings can be large; an effect the other way counts as inactive or inconclusive. Potency means the concentration at half of the fitted maximal effect.

SMILES	PLK1 PBD inh	BRCA1 expr up	Tb PFK block	VDR inh
CCCc1nnc(NC(=O)c2cc3ccccc3o2)s1	-4%	5µM*	-4%	14%
CC(C)(C)NC(=O)NC(=O)CSc1ncc(C(F)(F)F)cc1Cl	30µM*	-21%	-3%	?
OC(c1ccc(-c2ccccc2)cc1)c1ncc(-c2ccccc2Cl)[nH]1 (stereo not given)	1%	-46%	.	.
O=C(/C=C/c1ccco1)NCC(=O)N/N=C/c1ccc([N+](=O)[O-])cc1	11µM*	-19%	-2%	?
COc1ccc(C2C(=O)c3ccccc3C2=O)cc1OC	-1%	48%	-8%	25%
Cc1ccc(-c2cc(C(=O)N3CCN(c4ncccn4)CC3)c3cc(Br)ccc3n2)o1	6.7µM*	2%	-22%	16%
COc1ccc2ccc3c(c2c1)N=CC1(O3)N(C)c2ccccc2C1(C)C (stereo not given)	-24%	-44%	-26%	50µM*
CC(=O)Nc1ccc(N(C(=O)Cn2nnc3ccccc32)C(C(=O)NCc2ccccc2)c2ccc(C)cc2)cc1 (stereo not given)	.	.	.	-9%
CCOC(=O)c1cn2nc(SCc3ccccc3)nc2nc1C	0%	11µM*	-2%	-8%
COc1cc(NC(=S)Nc2cccnc2)cc(OC)c1	24µM*	-8%	0%	-10%
O=C(OCC(=O)N1CCc2ccccc21)c1n[nH]c(=O)c2ccccc12	1%	-4%	-11%	-2%
COc1cccc(/C=N/NC(=O)c2c(C)nc3ccc(Cl)cn23)c1O	17%	-88%	-2%	-7%
O=C(/N=C1\NC(=O)C(F)(C(F)(F)F)S1)NC1CCCCC1 (stereo not given)	13µM*	0%	-2%	50µM*
COc1ccc(OCc2nc(N)nc(Nc3ccc(C)cc3)n2)cc1	0%	16µM*	6%	-21%
CCC(C)Nc1nc(N)c([N+](=O)[O-])c(NCc2ccccc2)n1 (stereo not given)	30µM*	-37%	1%	-9%
O=C(Nc1cccc(-n2cnnn2)c1)c1ccc(Cl)cc1Cl	30µM*	0%	2%	-23%
COc1cc2ccc(CC(N)=O)cc2cc1OC	-8%	-5%	.	.
CC(NC(=O)C1CCCN1C(=O)c1cccs1)c1ccc(Cl)cc1Cl (stereo not given)	-2%	-6%	.	.
Cc1ccccc1NC(=O)CSc1nc(-c2ccco2)nc2cc(=O)[nH]n12	.	.	.	-7%
Cc1ccc(OCc2nc(-c3ccccn3)no2)cc1	-7%	?	-3%	-8%
COC(=O)c1ccc(COc2cc(C)ccc2C)o1	-20%	56%	3%	-10%
CCc1ccc(N=C2NC(=O)/C(=C/c3cc(Br)c(OCC(=O)O)c(OC)c3)S2)cc1	30µM*	-26%	-16%	?
COc1ccccc1NC(=O)C1=C(C)Nc2nc3ccccc3n2C1c1cccc(Br)c1 (stereo not given)	.	-54%	.	-5%
Cc1cc(/C=C2\C(=N)N3N=C(S(C)(=O)=O)SC3=NC2=O)c(C)n1Cc1ccccc1	27µM*	-4%	0%	-3%
CC(=O)c1cccc(OC(=O)C2=CC=CN3CCS(=O)(=O)N=C23)c1	-9%	4%	1%	-5%
SMILES	PLK1 PBD inh	BRCA1 expr up	Tb PFK block	VDR inh
COC(=O)c1cc(C)c(C)cc1NC1OC(CO)C(O)C1O (stereo not given)	-2%	19%	.	0%
CC(=O)c1ccc(NC(=O)c2cc3c([nH]c2=O)CC(c2ccccc2)CC3=O)cc1 (stereo not given)	.	.	.	-9%
COc1ccc(C(=O)Nc2ccc(N3CCCCC3)cc2)cc1Br	-1%	3.5µM*	-2%	7%
O=c1c(Br)ccc(Br)cc1Br	0.53µM*	-89%	.	10µM*
O=C(C[n+]1cc(-c2ccc(F)cc2)n2c1CCC2)c1cccs1	-6%	2µM*	1%	-9%
N/C(=N\OC(=O)c1ccccc1[N+](=O)[O-])c1ccccn1	-8%	5µM*	-3%	0%
c1ccc2c3c([nH]c2c1)CCCC3	.	2%	.	.
CCN1CCN(C(=S)NCCOC)CC1	30µM*	2%	-1%	-18%
O=C(Cc1ccc([N+](=O)[O-])cc1)OCc1ccc([N+](=O)[O-])cc1	-7%	3%	-8%	-7%
Cc1cc(=O)[nH]c2n[nH]c(-c3ccccc3)c12	0%	11µM*	1%	12%
CN=C1C=CC(=C(c2ccc(N(C)C)cc2)c2ccc(N(C)C)cc2)C=C1	.	.	.	40µM*
Cc1nn(C(C)(C)C)c(OC(=O)C(C)(C)C)c1Sc1ccccc1	.	.	.	-8%
O=C(/C=C/c1ccccc1O)c1ccccc1	-24%	-5%	.	28µM*
O=[N+]([O-])c1cnccc1Nc1ccccc1	27µM*	-26%	-6%	?
CC1=NN(c2ccccc2)C(=O)/C1=C\c1c(C)[nH]n(-c2ccccc2)c1=O	2%	1%	1%	-7%
COc1ccc(/C=C/C(=O)NC(=S)N2CCN(c3ccccc3OC)CC2)cc1	-23%	4µM*	1%	-12%
Oc1ccc(C2C=C(c3ccc(F)cc3)Nc3ncnn32)cc1 (stereo not given)	?	9%	-1%	-9%
COc1ccc(C(=O)Nc2cc3c(cc2N2CCOCC2)n(C)c(=O)n3C)cc1OC	1%	-17%	3%	25%
COc1ccc(Cn2c(CNS(=O)(=O)c3ccc4c(c3)CCCC4)nc3cccnc32)cc1	.	.	.	4%
Cc1nn2c(=O)cc(CSc3ccccc3NC(=O)c3ccccc3)nc2s1	-17%	17%	-3%	-14%
COc1ccc(C(c2c(C)[nH][nH]c2=O)c2c(C)[nH][nH]c2=O)cc1Br	24µM*	-10%	-4%	?
CC(=O)OCCCNc1cc(Sc2ccc(C)cc2)c2nonc2c1[N+](=O)[O-]	?	-61%	-2%	?
CC(=O)c1cccc(Nc2nc(-c3sc(N)nc3C)cs2)c1	21µM*	-47%	1%	?
COc1ccc(NC(=O)CSc2[nH]c(=O)cc(C)c2C#N)cc1OC	-9%	-3%	1%	8%
COc1cccc(C(=O)N(C)C(C)c2nc3ccccc3s2)c1 (stereo not given)	-3%	9%	2%	3%
SMILES	PLK1 PBD inh	BRCA1 expr up	Tb PFK block	VDR inh
CCOc1cc(C(=O)NCc2ccco2)cc(OCC)c1OCC	?	-3%	0%	0%
O=C(O)c1ccccc1-c1c2cc(Br)c(=O)c(Br)c-2oc2c(Br)c(O)c(Br)cc12	.	.	.	35µM*
COc1ccc(-c2nc3c(=O)n(C)c(=O)nc-3n(C)n2)cc1	.	-78%	.	-20%
CCOc1ccc(Br)cc1C1=CC(=O)C[C@H](c2ccc(OC)cc2)C1	-4%	-60%	3%	-7%
CCCNc1cc(=S)nc(N)[nH]1	19µM*	0%	-21%	-6%
CCOc1cc(C(=O)Nc2cc3c(cc2N2CCOCC2)n(C)c(=O)n3C)cc(OCC)c1OCC	13µM*	-48%	1%	-29%
